Values joined by “and” are separate entries in the source; they are usually repeats but may differ in a detail not shown here. Equal values may be shown once. Results filed as inconclusive are left out. Active and inactive are the calls of the source. Calls come from the whole dose curve; as a rule, active = well fitted curve in the direction sought with a large enough effect in the repeat runs; inconclusive = weak or mixed curves; inactive = no such curve, though single readings can be large; an effect the other way counts as inactive or inconclusive.
How the values were obtained:
[1] = A CellTox Green Cytotoxicity Assay to monitor cytotoxicity in HEK293 cells - 40 hour (AID 1224871); note: nearly all actives have a fitted effect of over 45% in size
Summary of the method: (§1)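 Homogeneous no-lysis format: HEK293 cell suspension mixed with CellTox Green reagent, seeded, incubated 5 h at 37 C/5% CO2, then dosed by pintool with compound in DMSO.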

[2] = qHTS RealTime-Glo MT Cell Viability Assay in HepG2 cells - 8 hour (AID 1224873); note: nearly all actives have a fitted effect of over 55% in size
Summary of the method: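 Real-time viability: cells seeded at 600 per well together with NanoLuc and cell-permeant prosubstrate, compounds added after 5 h incubation. Luminescence tracked at 0, 8, 16, 24, 32 and 40 h of exposure.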

[3] = A CellTox Green Cytotoxicity Assay to monitor cytotoxicity in HEK293 cells - 24 hour (AID 1224875); note: nearly all actives have a fitted effect of over 45% in size; for activity change: series mostly up to about 77 µM
Summary of the method: as §1

[4] = A CellTox Green Cytotoxicity Assay to monitor cytotoxicity in HepG2 cells - 16 hour (AID 1224876); note: nearly all actives have a fitted effect of over 45% in size
Summary of the method: (§2)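 Fluorescent DNA-binding dye, 600 HepG2 cells/well, 5 h preincubation then compound in DMSO; same plates read at 0–40 h, 37 C.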

[5] = qHTS RealTime-Glo MT Cell Viability Assay in HepG2 cells - 32 hour (AID 1224877); note: nearly all actives have a fitted effect of over 55% in size
Summary of the method: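 qHTS, HepG2, 600 cells/well, RealTime-Glo (NanoLuc + prosubstrate) added with cells; 5 h preincubation; DMSO compound addition; 37 C; luminescence at 0/8/16/24/32/40 h.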

[6] = A CellTox Green Cytotoxicity Assay to monitor cytotoxicity in HepG2 cells - 24 hour (AID 1224878); note: nearly all actives have a fitted effect of over 45% in size
Summary of the method: as §2

[7] = A CellTox Green Cytotoxicity Assay to monitor cytotoxicity in HepG2 cells - 40 hour (AID 1224879); note: nearly all actives have a fitted effect of over 40% in size
Summary of the method: as §2

[8] = qHTS RealTime-Glo MT Cell Viability Assay in HEK293 cells - 0 hour (AID 1224880); note: nearly all actives have a fitted effect of over 45% in size; for activity change, negative = cytotoxicity: top concentration of the series differs between compounds
Summary of the method: (§3)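 Measured as luminescence from the same continuously cultured HEK293 wells at successive time points (0, 8, 16, 24, 32, 40 h) after compound addition. Reagent present from seeding; dosing at 5 h; incubation 37 C.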

[9] = qHTS RealTime-Glo MT Cell Viability Assay in HEK293 cells - 40 hour (AID 1224874); details: RealTime-Glo luminescence; max response: hits give low values; note: nearly all actives have a fitted effect of over 50% in size
Summary of the method: as §3

[10] = qHTS RealTime-Glo MT Cell Viability Assay in HEK293 cells - 16 hour (AID 1224872); note: nearly all actives have a fitted effect of over 50% in size; for activity change, negative = cytotoxicity: top concentration of the series differs between compounds
Summary of the method: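 Assay medium contained NanoLuc luciferase plus cell-permeant prosubstrate, added with HEK293 cells at 600 cells/well. After 5 h at 37 C/5% CO2 compounds were added; plates stayed at 37 C for 40 h with serial luminescence reads.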
% is set by controls: 0 for no effect and ±100 for the full control effect; potency is the fitted concentration of half-maximal effect.

CC(C)C(OC(=O)c1ccccc1)C(C)(C)COC(=O)c1ccccc1 (configuration not stated)
inactive: Potency [1] | Potency [2] | Potency [3] | Potency [4] | Potency [5] | Potency [6] | Potency [7] | Potency [8]

CCc1c2c(nc3ccc(OC(=O)N4CCC(N5CCCCC5)CC4)cc13)-c1cc3c(c(=O)n1C2)COC(=O)[C@]3(O)CC
inactive: Potency [1] | Potency [2] | Potency [3] | Potency [5] | Potency [6] | Potency [8]
active: Potency [9] 2.39 µM

CSc1ccc(Oc2ccc(S(N)(=O)=O)cc2CN(C)C)cc1C
inactive: Potency [1] | Potency [2] | Potency [3] | Potency [5]
active: Potency [9] 38.9 µM

O=C(Nc1ccc([N+](=O)[O-])cc1)Nc1ccc([N+](=O)[O-])cc1
inactive: Potency [2] | Potency [3] | Potency [4] | Potency [8]
active: Potency [1] 13.4 µM | Potency [9] 7.56 µM | Potency [7] 23.9 µM

Cc1cc(O)c(C(C)C)cc1Cl
inactive: Potency [2] | max response [9] -23.1% and 3.73% | Potency [5] | Potency [8]
active: Potency [1] 38.9 µM | Potency [4] 24.5 µM | Potency [6] 27.5 µM | Potency [7] 34.7 µM

CC1CC(=O)NN=C1c1ccc(NCC(C)(C)NCC(O)COc2cc(Cl)ccc2C#N)cc1 (configuration not stated)
inactive: Potency [1] | Potency [2] | Potency [3] | Potency [4] | Potency [5] | Potency [7] | Potency [8]

CCCC(=O)O[C@]1(C(=O)COC(=O)CC)CC[C@H]2[C@@H]3CCC4=CC(=O)CC[C@]4(C)[C@H]3[C@@H](O)C[C@@]21C
inactive: cytotoxicity increase [1] -16.6% [at 15.8 µM] | viability change, negative = cytotoxic [2] 4.81% [at 15.8 µM] | max response [9] 4.99% | activity change [3] -15.7% [at 15.8 µM, hits give high values] | cytotoxicity increase [4] -6.66% [at 15.8 µM] | activity change, negative = cytotoxic [5] 2.32% [at 15.8 µM] | cytotoxicity [6] -8.51% [at 15.8 µM] | cytotoxicity increase [7] -7.71% [at 15.8 µM] | activity change, negative = cytotoxicity [8] 0.536% [at 15.8 µM]

O=C(O)C(Cc1cc(I)c(O)c(I)c1)c1ccccc1 (configuration not stated)
inactive: Potency [1] | Potency [2] | max response [9] 0.775% | Potency [3] | Potency [5] | Potency [6] | Potency [7] | Potency [8]

CC(=O)CC(c1ccc([N+](=O)[O-])cc1)c1c(O)c2ccccc2oc1=O (configuration not stated)
inactive: Potency [1] | Potency [2] | Potency [3] | Potency [4] | Potency [5] | Potency [6] | Potency [7]

CO[C@@]12[C@H](COC(N)=O)C3=C(C(=O)C(C)=C(N)C3=O)N1C[C@@H]1N[C@@H]12
inactive: Potency [1] | Potency [3] | Potency [8]
active: Potency [2] 1.34 µM | Potency [9] 0.674 µM | Potency [5] 5.35 µM | Potency [6] 8.49 µM | Potency [7] 6.74 µM

O=C(N/N=C/c1ccc([N+](=O)[O-])o1)c1ccc(O)cc1
inactive: Potency [4] | Potency [6]

CCc1nn(CCCN2CCN(c3cccc(Cl)c3)CC2)c(=O)n1CCOc1ccccc1
inactive: Potency [3] | Potency [4] | Potency [6] | Potency [8]
active: Potency [10] 8.49 µM | Potency [9] 8.49 µM

O=[N+]([O-])c1cccc(S(=O)(=O)NCCNS(=O)(=O)c2cccc([N+](=O)[O-])c2)c1
inactive: Potency [10] | Potency [2] | max response [9] -6.21% | Potency [3] | Potency [5] | Potency [6] | Potency [8]

CCCCCCCCCCCC[N+](C)(C)CC(=O)[O-]
inactive: Potency [10] | Potency [2] | max response [9] -3.41% | Potency [5] | Potency [8]

CC(Cl)C(Cl)Cl (configuration not stated)
inactive: Potency [10] | Potency [2] | Potency [5] | Potency [6] | Potency [7] | Potency [8]
active: Potency [3] 42.9 µM

O=C(c1ccc(O)cc1)c1ccc(Cl)cc1
active: Potency [10] 25.1 µM | Potency [9] 25.1 µM
inactive: Potency [2] | Potency [5] | Potency [6] | Potency [7] | Potency [8]

O=C1NCCN1
inactive: Potency [2] | max response [9] 4.04% | Potency [4] | Potency [5] | Potency [6] | Potency [7] | Potency [8]

CCCCCCCCCCCC[N+](C)(C)CCCS(=O)(=O)[O-]
inactive: Potency [10] | Potency [2] | max response [9] -0.977% | Potency [4] | Potency [5] | Potency [6] | Potency [7] | Potency [8]

CCCCN(CCCC)CCCOC(=O)c1ccc(N)cc1
inactive: Potency [1] | Potency [2] | Potency [3] | Potency [5] | Potency [6] | Potency [7] | Potency [8]

Oc1ccc(Nc2ccccc2)cc1
active: Potency [10] 19.5 µM | Potency [9] 19.5 µM
inactive: Potency [5] | Potency [6] | Potency [7]

O=c1[nH]c2ccc(S(=O)CCN3CCC(Cc4ccc(F)cc4)CC3)cc2o1 (configuration not stated)
inactive: Potency [1] | Potency [2] | Potency [3] | Potency [5] | Potency [8]

COCCOC(=O)C1=C(C)NC(C)=C(C(=O)OC/C=C/c2ccccc2)C1c1cccc([N+](=O)[O-])c1 (configuration not stated)
inactive: Potency [1] | Potency [3] | Potency [4] | Potency [6] | Potency [7]
active: Potency [8] 5.35 µM

NC(=O)N(O)[C@@H]1C=C[C@H](Oc2cccc(Oc3ccc(F)cc3)c2)C1
inactive: Potency [5] | Potency [8]
active: Potency [1] 43.6 µM | Potency [9] 19.5 µM | Potency [6] 38.9 µM | Potency [7] 38.9 µM

CCCCC1C(=O)N(c2ccccc2)N(c2ccc(O)cc2)C1=O (configuration not stated)
active: Potency [5] 16.9 µM | Potency [7] 10.7 µM
inactive: Potency [2] | Potency [8]

O=C(CCCN1CCC(O)(c2ccc(Br)cc2)CC1)c1ccc(F)cc1
active: Potency [6] 23.9 µM | Potency [7] 23.9 µM
inactive: Potency [1] | Potency [2] | Potency [3] | Potency [8]

CN(C)CCOC1=Cc2ccccc2Sc2ccc(Cl)cc21
inactive: Potency [10] | Potency [2] | Potency [3]
active: Potency [5] 21.3 µM | Potency [6] 23.9 µM | Potency [7] 23.9 µM

Fc1ccccc1[C@@H](F)COC1CCC(Nc2ncnc3[nH]ncc23)CC1 (some centres not stated)
active: Potency [9] 24.5 µM
inactive: Potency [2] | Potency [3] | Potency [4] | Potency [5] | Potency [6] | Potency [7] | Potency [8]

CCC(Cc1ccccc1)(C(=O)c1ccc(N2CCOCC2)cc1)N(C)C (configuration not stated)
inactive: Potency [2] | Potency [3] | Potency [5] | Potency [6] | Potency [7] | Potency [8]
